# Most compounds without a hit are left out; they make up all but 2.4% or so of the library.
# D2 ag-1 – agonists of human D2 dopamine receptor (beta-arrestin) | P14416 | DiscoveRx PathHunter D2 beta-arrestin, luminescence, 90 min; 100% = 57 uM dopamine signal | 360,000 compounds, 0.084% hits | AID 624465 | activation, % (no concentration beside the values); in the data active = activation above about 40%; inconclusive = between about 15% and that limit
# Target sequence (P14416 whole entry, looked up): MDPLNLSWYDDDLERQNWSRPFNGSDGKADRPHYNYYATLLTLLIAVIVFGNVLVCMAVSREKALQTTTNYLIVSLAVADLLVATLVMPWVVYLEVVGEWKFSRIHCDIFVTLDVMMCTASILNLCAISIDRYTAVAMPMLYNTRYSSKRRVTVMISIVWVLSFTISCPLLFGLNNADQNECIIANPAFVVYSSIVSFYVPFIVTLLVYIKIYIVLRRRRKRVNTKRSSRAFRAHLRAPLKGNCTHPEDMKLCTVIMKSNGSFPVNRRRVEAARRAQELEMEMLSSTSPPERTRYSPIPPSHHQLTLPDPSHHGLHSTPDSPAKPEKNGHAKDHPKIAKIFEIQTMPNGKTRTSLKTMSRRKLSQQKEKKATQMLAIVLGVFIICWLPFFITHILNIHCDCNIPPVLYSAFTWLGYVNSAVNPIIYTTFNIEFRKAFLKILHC
#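 DiscoveRx PathHunter D2 beta-arrestin cells (2,100/well) attached overnight, then compound-stimulated 90 min at 37 C in HBSS/10 mM HEPES/0.1% Tween-20 buffer; beta-galactosidase complementation read by luminescence after 1 h at ambient temperature. Dopamine 57 uM final (EC100) as control.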
# D2 antagonist – antagonizes the human D2 dopamine receptor; P14416; AID 485344; HEK293 TREx D2 cells, calcium flux, dopamine EC80; 340,000 compounds, 2% hits; inhibition, % at 10 µM; in the data active = inhibition above about 30%; inactive = below that, where a call was filed
#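 Overnight-induced (tetracycline, 30 C) HEK293 T-REx cells carrying force-coupled D2 receive a no-wash calcium dye, then compound, then EC80 dopamine at 180 s; signals are read kinetically throughout.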
# D2 PAM-1 – positively modulates the human D2 dopamine receptor allosterically; HEK293 T-REx D2, calcium flux, EC20 dopamine potentiation; P14416; 340,000 compounds, 0.34% hits; potentiation, % at 10 µM;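 active = potentiation over 3 SD above the plate norm, cut at about 30% in these data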
#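 Primary screen. Calcium kinetics in induced HEK293 T-REx D2 cells: compound pre-addition 180 s, EC20 dopamine, 180 s more.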
# D2 ag-2 – activates the human D2 dopamine receptor | 340,000 compounds, 0.53% hits | AID 485358 | HEK293 T-REx D2 cells, calcium flux agonist mode | activation, % at 2 µM | P14416;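 active = activation over 3 SD above normal in the single-dose calcium agonist read, cut at about 30% in these data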
#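 HEK293 Trex D2 cells, tetracycline-induced, o/n 30 C 5% CO2; no-wash Ca dye, RT 30–90 min; 10-cycle baseline, 23 nl cpd added, kinetic Ca read 180 s; agonist hits = positive Ca response.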
# D2 PAM-2 – human D2 receptor positive allosteric modulation. P14416. DiscoveRx D2 beta-arrestin cells, luminescence, 90 min; 100% = 57 uM dopamine signal. potentiation, % (no concentration beside the values). 360,000 compounds, 0.23% hits. AID 624464; in the data active = potentiation above about 50%; inconclusive = mostly about 30% to 49%
#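 PathHunter D2 cells, attached overnight at 37 deg C, received compound in DMSO plus dopamine at EC20 (50 nM final) for 90 min at 37 deg C. Beta-arrestin recruitment was read as luminescence after 1 h with detection reagent at ambient temperature.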
# Numbers stand for hits; i = inactive; ? = inconclusive; nt = not tested or not shown; ! = not active in a repeat.
SMILES,D2 ag-1,D2 antagonist,D2 PAM-1,D2 ag-2,D2 PAM-2
Cc1ccc(C(C)C)c(OCC#CCN2CCCC2)c1,i,35,i,i,61
Cc1cccc(CNCCc2c[nH]c3ccccc23)c1,i,47,i,i,i
O=C1NC(=O)[C@]2(Cc3ccccc3N3CCN(c4ccccc4)CC32)C(=O)N1Cc1ccccc1 (stereo not given in full),?,40,i,35,i
CCC12CN3CC(CC)(CN(C1)C3c1c(C)[nH]c(=O)[nH]c1=O)C2=O (stereo not given),nt,nt,i,i,nt
Cc1cc(-n2c(/C=C/c3cccs3)nc3ccccc3c2=O)ccc1Br,nt,nt,i,i,nt
COc1ccc(-c2nc(CN3C(=O)CN=C(c4ccccc4)c4ccccc43)c(C)o2)cc1OC,nt,nt,i,i,nt
Clc1cccc(N2CCNCC2)c1Cl,i,35,i,i,i
CN1/C(=C\C=C2C(=O)NC(=S)NC2=O)C(C)(C)c2ccccc21,i,31,i,128,i
COC(=O)C1=C(c2ccc(OCc3ccccc3)cc2)C[C@@H]2CC[C@H]1N2C(=O)NC1CCN(Cc2ccccc2)CC1,i,70,i,i,i
CC(C)N1CC=C(c2c[nH]c3ccccc23)CC1,i,nt,nt,nt,i
O=C(Cc1ccccc1)N1CCN(Cc2ccc([N+](=O)[O-])cc2)CC1,i,i,i,i,i
O=[N+]([O-])c1cccc(CN2CCN(Cc3ccc(Br)cc3)CC2)c1,i,90,i,i,i
CCCOc1ccc(C2SCC(=O)Nc3c2c(C)nn3-c2cccc(C)c2)cc1OC (stereo not given),nt,nt,i,i,nt
Cc1cccc(CN2CC=C(c3noc(CCC(=O)Nc4ccc(C)c(F)c4)n3)CC2)c1,nt,nt,i,i,nt
Cc1ccc(C2SCC(=O)Nc3c2c(=O)[nH]n3C2CCOC(C)(C)C2)cc1 (stereo not given),i,37,i,i,i
O=Cc1c(C(=O)O)n(Cc2ccc(Cl)cc2)c2ccccc12,i,i,i,31,i
CC1(C)CSC(Nc2ccc(F)c(Cl)c2)=N1,i,i,32,i,i
COc1ccc(C(=O)C(Cc2ccccc2)N(C)C)cc1 (stereo not given),i,i,i,i,i
CC1=CC(=O)C2=C(C)CC(O)C3C(C)C(=O)OC3C12 (stereo not given),i,35,i,i,i
CCCCc1nn2c(=O)cc(COC(=O)Cc3ccccc3)nc2s1,nt,nt,i,i,nt
COc1ccc(OCC(=O)N2CCN(Cc3ccc(SC)cc3)CC2)cc1,i,46,34!,i,i
OC(CCNCCc1c[nH]c2ccccc12)C(F)(F)Cl (stereo not given),i,53,i,i,i
O=C(COc1ccccc1[N+](=O)[O-])N1CCN(CCc2ccncc2)CC1,nt,nt,i,i,nt
CCCN1CCc2cc(O)cc3c2[C@H]1Cc1ccc(O)c(O)c1-3,241,nt,nt,nt,129
O=[N+]([O-])c1ccc(NCc2ccccc2)c2nonc12,i,44,i,135,i
SMILES,D2 ag-1,D2 antagonist,D2 PAM-1,D2 ag-2,D2 PAM-2
Cc1ccc(NC(=O)CN2C(=O)CN=C(c3ccccc3)c3ccccc32)cc1Cl,nt,nt,i,i,nt
Nc1ccc2ccc3cccc[n+]3c2c1,i,i,i,31,i
O=C(CN1C(=O)CN=C(c2ccccc2)c2ccccc21)Nc1cccc(C(F)(F)F)c1,nt,nt,nt,i,nt
COc1c(O)cc2c(c1OC)-c1ccc(SC)c(=O)cc1C(NC(C)=O)CC2 (stereo not given),i,nt,nt,nt,i
COc1ccccc1CN1CCN(C(=O)COc2ccccc2)CC1,i,33,i,i,i
COc1ccc(C(CNC(=O)c2ccc3c(c2)CCC3)N(C)C)cc1 (stereo not given),i,80,i,i,i
COc1ccccc1N1CCN(Cc2ccccc2F)CC1,i,81,i,i,i
COc1ccccc1N1CCN(CCc2ccccc2)CC1,i,73,i,i,i
CCCCCCNC(=O)N[C@H](Cc1ccc(O)cc1)C(=O)NCCC[C@H]1CN2C(=NC[C@H]2CCC)N1CC1CCC1,nt,34,i,i,nt
Brc1cc2c(cc1CN1CCN(c3ccccc3)CC1)OCCO2,i,i,i,i,i
COc1ccc(NC(=O)c2cccn(Cc3ccc(Cl)cc3)c2=O)c(OC)c1,nt,nt,nt,i,nt
COC(=O)c1ccc(NC(=O)c2cccn(Cc3ccccc3C)c2=O)cc1,nt,nt,i,i,nt
CN1CCc2c([nH]c3ccccc23)C1,i,51,i,i,i
COc1ccc(OC)c(NC(=O)Cn2cc(C(=O)c3ccccc3F)c3ccccc32)c1,nt,nt,i,i,nt
O=S1(=O)N(CCN2CC=C(c3c[nH]c4cc(F)ccc34)CC2)c2cccc3c2N1CCC3,i,64,i,i,i
CC(C)[C@H]1C(=O)N2CCC[C@H]2[C@]2(O)O[C@](NC(=O)[C@@H]3C=C4c5cccc6[nH]cc(c56)C[C@H]4N(C)C3)(C(C)C)C(=O)N12,80,88,i,84,66
COc1ccc(C(=O)N2CCCC2=O)cc1,i,40,i,i,i
COc1ccccc1N1CCN(Cc2ccc(Br)cc2)CC1,i,94,i,i,i
OC1(c2ccc(F)cc2)CCNC1 (stereo not given),i,86,i,i,i
Cc1cccc2sc(NC(=O)c3cccn(Cc4ccccc4)c3=O)nc12,nt,nt,i,i,nt
O=C(COc1cccc(Cl)c1)N1CCN(CCc2ccncc2)CC1,nt,nt,i,i,nt
O=C(COc1ccccc1Cl)N1CCN(CCc2ccncc2)CC1,nt,nt,i,i,nt
Clc1ccccc1CNCCc1c[nH]c2ccccc12,i,nt,nt,nt,i
Cc1cc(NC(=O)c2cccn(Cc3cccc([N+](=O)[O-])c3)c2=O)no1,nt,nt,i,i,nt
Cc1ccc(CN2C3CCCC2CC(NC(=S)NCc2ccccc2)C3)cc1 (stereo not given),i,104,i,i,i
COc1ccc(OCC(=O)N2CCN(Cc3ccc4c(c3)OCO4)CC2)cc1,i,i,i,i,i
Cc1cccc(CS(=O)(=O)Cc2ccc(C(=O)N3CCC4(CC3)OCCO4)o2)c1,i,40,i,i,i

# Screening data deposited in PubChem BioAssay by National Center for Advancing Translational Sciences (NCATS).
